According to PubChem BioAssay:
Inconclusive results are not listed. Calls of active or inactive are those of the source.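 Rule for the calls, unless noted: active = aptamer binding inhibition above 30%, about 3 SD of noise from non-fluorescent compounds; inactive = inhibition at or below 30%.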

Key:
[1] = rapamycin-like changes in RPL19A-GFP expression – cell-based, S. cerevisiae, multiplex flow cytometry, primary screen (AID 1862; in the data active = percent of DMSO control GFP below about 86%;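 note: lower values mimic rapamycin by blocking the RPL19A rise seen in DMSO cells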); conditions: S. cerevisiae RPL19A-GFP strain, flow cytometry fluorescence, 3 h; at 10 µM; stronger effect = lower value
[2] = TOR pathway GLN3 branch reporter MEP2-GFP changes – S. cerevisiae, multiplex flow cytometry, primary screen (AID 1867;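 active = GFP response, as percent of the DMSO control, above the screen-wide mean plus 3 SD, about 139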;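 note: median GFP channel fluorescence of barcode-gated MEP2-GFP cells measured by flow cytometry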); conditions: S. cerevisiae MEP2-GFP strain, 3 h, at 10 µM, stronger effect = higher value, 100% means same as DMSO wells
[3] = TOR pathway RTG branch CIT2 reporter changes – S. cerevisiae, GFP fusion, multiplex flow cytometry, primary screen (AID 1870;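 active = percent response above a set limit, the screen-wide mean plus 3 SD, cut at about 130% in these data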;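 note: barcoded CIT2-GFP strain pooled with four other GFP strains with rapamycin as positive control; median GFP fluorescence per well over plate mean of DMSO wells so 100% = DMSO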); conditions: S. cerevisiae CIT2-GFP expression, 3 h, at 10 µM, stronger effect = higher value
[4] = TOR pathway LAP4-GFP level changes – S. cerevisiae, multiplex flow cytometry, primary screen (AID 1873;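 active = GFP signal, as percent of the solvent control, above the screen mean plus 3 SD, about 149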); conditions: S. cerevisiae LAP4-GFP expression, 3 h, at 10 µM, stronger effect = higher value
[5] = yeast AGP1-GFP level changes, GLN3 branch – cell-based, multiplex flow cytometry, S. cerevisiae, primary screen (AID 1887;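 active = GFP signal above the screen-wide mean plus 3 SD, that is over about 124.5% of the solvent control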;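 note: AGP1-GFP fusion strain of S. cerevisiae within a five-strain barcoded multiplex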); conditions: 3 h, at 10 µM, stronger effect = higher value
[6] = reduced mouse 2C T cell binding to pMHC/ICAM-1 vesicles – MLPCN validation set, flow cytometry, LFA-1/ICAM-1 modulator project, pilot screen (AID 2523;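 active = response below a set limit, under 55% cells CD8-positive and vesicle-bound, and CD8 cells' 90th-percentile brightness under 279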;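 for vesicle binding response: mean PE anti-B7-1 fluorescence of CD8+ cells relative to row control; 100% = QL9-loaded vesicles with DMSO vehicle in the same plate row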); conditions: 2C mouse CD8+ T cells, at 7 µM, stronger effect = lower value; double positive events: measured here: CD8+/vesicle+ event percentage
[7] = target: Integrin beta-1 (Homo sapiens) + Integrin alpha-4 (Homo sapiens) (UniProt P13612+P05556); experiment: alpha4beta1 integrin LIBS antibody binding reduction – U937 cells, HUTS-21 mAb, flow cytometry, validation set, VLA-4 allosteric modulator project, pilot screen (AID 2674;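 active = inhibition above 50%, about 3 SD of the validation set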;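 note: antibody binding induced by the VLA-4 ligand LDV present at three times its Kd; 0% = LDV ligand with antibody and no compound and 100% = antibody without LDV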); conditions: HUTS-21 LIBS mAb binding, at 6.7 µM, stronger effect = higher value, binding induced by LDV ligand
[8] = calorie-restriction mimetic ROS inhibitors, yeast – validation compound set, pilot screen (AID 2706;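 active = superoxide response below 65% of plate, a cut near 3 SD across the whole screen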;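 note: yeast exposed to compound for one week at 30 degrees C before staining; 100% = mean of all compound wells on the same plate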); conditions: S. cerevisiae aging, superoxide DHE fluorescence; at 10 µM, stronger effect = lower value
[9] = target: Beta-adrenergic receptor kinase 1 (Homo sapiens) (UniProt P25098); experiment: GRK2 binders displacing RNA aptamer, biochemical, validation, human GRK2, bead flow cytometry (AID 488806); conditions: bead-bound GRK2, FAM-aptamer displacement, at 10 µM, stronger effect = higher value
[10] = target: AP-2 complex subunit beta (Homo sapiens) (UniProt P63010); experiment: beta-arrestin/AP2 interaction blockers – biochemical, validation set, GST-AP2 beads, flow cytometry, pilot screen (AID 504541;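 active = inhibition above 54%, about 3 SD of non-fluorescent compounds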;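 note: AP2 carries R879A mutation and is captured from E. coli lysate; bead-bound FITC arrestin peptide fluorescence measuring arrestin peptide binding to AP2; 0% = DMSO wells and 100% = excess unlabeled arrestin peptide control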); conditions: FITC arrestin peptide, at 10 µM, stronger effect = higher value, AP2 beta2 appendage fragment, R879A mutant
[11] = cytosolic pH regulators acting via V-ATPase – S. cerevisiae, pHLuorin, HTS validation (AID 504600; in the data active = response above about 15%;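 note: plate controls were DMSO for no effect and reference compound for full effect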); conditions: V-ATPase proton transport, at 10 µM, stronger effect = higher value
[12] = test system: anti-desmoglein-3 scFv antibody binding to human DSG3; experiment: blockers of pathogenic pemphigus antibody–desmoglein-3 binding – biochemical, validation compound set, bead-based, flow cytometry, pilot screen (AID 588368;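 active = binding below the plate cutoff, the plate median minus 3 SD, with a reading above zero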;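 note: signal is the median channel fluorescence of bead-bound GFP antibody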); conditions: Protein G beads, DSG3-Fc, scFv-GFP binding, at 10 µM, stronger effect = lower value
[13] = Nile Red efflux blockade in pump-expressing yeast – validation compound set, multiplex, phenotypic, pilot screen (AID 588506;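 active = efflux inhibition above 0.42, the validation set average plus 4 SD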;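 note: Nile Red retained in cells so higher fluorescence means more efflux inhibition; 0 = negative control wells and 1 = enniatin B 25 µM full block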); conditions: S. cerevisiae pump-expressing triplex, Nile Red efflux flow cytometry; at 10 µM; stronger effect = higher value; the pumps come from Candida albicans
[14] = target: ATP-binding cassette sub-family B member 6 (Homo sapiens) (UniProt Q9NP58); experiment: blockers of ABCB6-driven porphyrin uptake – K562-ABCB6 cells, flow cytometry, validation set, pilot screen (AID 588550;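 active = inhibition above the screen-wide mean plus 3 SD, about 51%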;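 note: 0% = DMSO wells and 100% = benzethonium chloride 70 µM positive control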); conditions: K562-ABCB6 porphyrin accumulation, 1 h, at 10 µM, stronger effect = higher value
[15] = AML differentiation inducers, ER-HoxA9 marrow cells – cell-based, GFP/MAC1 double positive, flow cytometry, validation set, primary screen (AID 588685;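 active = differentiation response of at least 50%, scaled between solvent and reference control, from cells with both markers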;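 note: compound exposure lasts four days before antibody staining and flow analysis; 0% = DMSO wells and 100% = 5 µM fulvestrant positive control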); conditions: stronger effect = higher value, normalized: vehicle 0, fulvestrant 100

ATP-binding cassette sub-family B member 6 (Homo sapiens), sequence (Q9NP58 whole entry, looked up): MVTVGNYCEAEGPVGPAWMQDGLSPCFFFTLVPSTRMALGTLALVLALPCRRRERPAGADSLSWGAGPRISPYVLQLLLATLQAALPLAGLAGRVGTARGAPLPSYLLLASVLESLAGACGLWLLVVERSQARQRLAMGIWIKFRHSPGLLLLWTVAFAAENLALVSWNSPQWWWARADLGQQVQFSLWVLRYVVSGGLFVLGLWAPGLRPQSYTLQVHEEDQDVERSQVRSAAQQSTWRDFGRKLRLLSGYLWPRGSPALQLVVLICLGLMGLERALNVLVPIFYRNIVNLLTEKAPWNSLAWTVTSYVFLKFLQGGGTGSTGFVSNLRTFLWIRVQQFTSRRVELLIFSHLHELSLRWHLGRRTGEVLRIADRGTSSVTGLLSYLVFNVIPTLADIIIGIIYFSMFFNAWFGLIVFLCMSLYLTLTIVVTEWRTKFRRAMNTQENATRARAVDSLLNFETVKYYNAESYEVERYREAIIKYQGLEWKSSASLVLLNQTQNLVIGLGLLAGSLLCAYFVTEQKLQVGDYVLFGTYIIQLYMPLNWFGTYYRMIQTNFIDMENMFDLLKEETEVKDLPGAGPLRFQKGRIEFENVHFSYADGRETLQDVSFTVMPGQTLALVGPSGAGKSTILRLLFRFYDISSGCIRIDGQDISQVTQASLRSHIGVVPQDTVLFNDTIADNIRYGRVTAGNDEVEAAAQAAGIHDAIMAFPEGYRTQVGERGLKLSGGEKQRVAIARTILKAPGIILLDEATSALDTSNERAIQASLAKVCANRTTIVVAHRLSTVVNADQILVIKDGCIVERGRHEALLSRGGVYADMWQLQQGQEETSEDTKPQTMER
Integrin beta-1 (Homo sapiens) + Integrin alpha-4 (Homo sapiens), sequence (P05556 whole entry, looked up): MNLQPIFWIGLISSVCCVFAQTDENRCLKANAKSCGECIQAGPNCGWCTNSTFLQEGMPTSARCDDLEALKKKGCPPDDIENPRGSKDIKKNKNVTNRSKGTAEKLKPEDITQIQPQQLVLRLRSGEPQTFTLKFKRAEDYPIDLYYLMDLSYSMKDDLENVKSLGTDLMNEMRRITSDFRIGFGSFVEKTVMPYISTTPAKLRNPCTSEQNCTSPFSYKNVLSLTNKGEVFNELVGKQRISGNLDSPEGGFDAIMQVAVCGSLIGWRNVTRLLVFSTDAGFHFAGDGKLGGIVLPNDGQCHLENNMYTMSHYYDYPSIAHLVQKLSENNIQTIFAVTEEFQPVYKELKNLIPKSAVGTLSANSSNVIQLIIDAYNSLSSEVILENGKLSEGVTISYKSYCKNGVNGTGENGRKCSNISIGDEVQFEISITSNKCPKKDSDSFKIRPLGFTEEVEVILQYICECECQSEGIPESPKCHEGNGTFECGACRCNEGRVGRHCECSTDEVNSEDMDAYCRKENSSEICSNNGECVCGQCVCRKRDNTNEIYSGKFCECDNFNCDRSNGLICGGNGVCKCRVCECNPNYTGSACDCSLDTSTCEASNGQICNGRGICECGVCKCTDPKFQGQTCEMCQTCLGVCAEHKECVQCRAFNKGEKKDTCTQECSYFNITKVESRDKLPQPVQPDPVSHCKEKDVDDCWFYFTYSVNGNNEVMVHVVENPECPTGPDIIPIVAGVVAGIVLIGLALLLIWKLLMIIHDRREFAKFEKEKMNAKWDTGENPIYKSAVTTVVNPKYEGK
Integrin beta-1 (Homo sapiens) + Integrin alpha-4 (Homo sapiens), sequence (P13612 whole entry, looked up): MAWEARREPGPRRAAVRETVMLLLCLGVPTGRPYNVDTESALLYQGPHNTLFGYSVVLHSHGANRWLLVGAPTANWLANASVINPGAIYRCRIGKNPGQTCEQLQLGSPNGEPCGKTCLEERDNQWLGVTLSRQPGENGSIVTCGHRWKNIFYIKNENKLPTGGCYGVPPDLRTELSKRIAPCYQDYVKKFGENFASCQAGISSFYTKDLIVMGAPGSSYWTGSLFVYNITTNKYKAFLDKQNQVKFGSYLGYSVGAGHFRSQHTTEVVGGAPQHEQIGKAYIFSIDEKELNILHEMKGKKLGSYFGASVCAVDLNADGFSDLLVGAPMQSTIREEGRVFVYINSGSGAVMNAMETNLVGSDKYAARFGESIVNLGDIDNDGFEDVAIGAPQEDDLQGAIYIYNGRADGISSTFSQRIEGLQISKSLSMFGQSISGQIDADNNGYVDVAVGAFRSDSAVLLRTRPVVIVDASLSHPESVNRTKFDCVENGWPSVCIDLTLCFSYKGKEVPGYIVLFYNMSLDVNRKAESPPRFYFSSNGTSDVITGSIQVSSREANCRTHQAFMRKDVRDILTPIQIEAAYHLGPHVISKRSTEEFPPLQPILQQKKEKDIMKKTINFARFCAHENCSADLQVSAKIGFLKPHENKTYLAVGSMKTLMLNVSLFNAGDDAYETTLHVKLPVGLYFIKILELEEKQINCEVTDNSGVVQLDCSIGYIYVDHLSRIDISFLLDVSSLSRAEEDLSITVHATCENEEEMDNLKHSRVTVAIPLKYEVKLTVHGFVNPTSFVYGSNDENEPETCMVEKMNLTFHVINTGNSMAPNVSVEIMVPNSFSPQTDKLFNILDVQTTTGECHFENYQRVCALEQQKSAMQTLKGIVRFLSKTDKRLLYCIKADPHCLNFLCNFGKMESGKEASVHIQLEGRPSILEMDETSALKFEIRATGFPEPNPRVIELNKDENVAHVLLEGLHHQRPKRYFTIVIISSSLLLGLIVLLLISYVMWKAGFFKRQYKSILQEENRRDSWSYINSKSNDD
Beta-adrenergic receptor kinase 1 (Homo sapiens), sequence (P25098 whole entry, looked up): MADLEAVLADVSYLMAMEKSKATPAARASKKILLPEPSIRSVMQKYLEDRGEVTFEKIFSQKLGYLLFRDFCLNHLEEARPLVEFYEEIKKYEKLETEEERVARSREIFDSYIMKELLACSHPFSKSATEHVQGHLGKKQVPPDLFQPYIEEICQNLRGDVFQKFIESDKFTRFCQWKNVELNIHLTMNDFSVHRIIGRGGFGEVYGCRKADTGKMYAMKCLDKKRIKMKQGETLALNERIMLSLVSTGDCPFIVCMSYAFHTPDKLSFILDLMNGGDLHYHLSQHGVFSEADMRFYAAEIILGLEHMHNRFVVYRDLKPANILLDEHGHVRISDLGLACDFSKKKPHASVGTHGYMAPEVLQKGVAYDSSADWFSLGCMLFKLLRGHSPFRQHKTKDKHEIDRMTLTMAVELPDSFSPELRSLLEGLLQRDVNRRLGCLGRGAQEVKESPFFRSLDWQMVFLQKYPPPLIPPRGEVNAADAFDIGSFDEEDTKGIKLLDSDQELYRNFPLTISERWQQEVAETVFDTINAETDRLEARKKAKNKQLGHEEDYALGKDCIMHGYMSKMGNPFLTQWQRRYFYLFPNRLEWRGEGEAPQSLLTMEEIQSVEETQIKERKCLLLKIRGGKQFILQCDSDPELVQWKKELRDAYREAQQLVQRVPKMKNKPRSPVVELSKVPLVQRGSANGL
AP-2 complex subunit beta (Homo sapiens), sequence (P63010 whole entry, looked up, the tested form may be a part, one chain of several): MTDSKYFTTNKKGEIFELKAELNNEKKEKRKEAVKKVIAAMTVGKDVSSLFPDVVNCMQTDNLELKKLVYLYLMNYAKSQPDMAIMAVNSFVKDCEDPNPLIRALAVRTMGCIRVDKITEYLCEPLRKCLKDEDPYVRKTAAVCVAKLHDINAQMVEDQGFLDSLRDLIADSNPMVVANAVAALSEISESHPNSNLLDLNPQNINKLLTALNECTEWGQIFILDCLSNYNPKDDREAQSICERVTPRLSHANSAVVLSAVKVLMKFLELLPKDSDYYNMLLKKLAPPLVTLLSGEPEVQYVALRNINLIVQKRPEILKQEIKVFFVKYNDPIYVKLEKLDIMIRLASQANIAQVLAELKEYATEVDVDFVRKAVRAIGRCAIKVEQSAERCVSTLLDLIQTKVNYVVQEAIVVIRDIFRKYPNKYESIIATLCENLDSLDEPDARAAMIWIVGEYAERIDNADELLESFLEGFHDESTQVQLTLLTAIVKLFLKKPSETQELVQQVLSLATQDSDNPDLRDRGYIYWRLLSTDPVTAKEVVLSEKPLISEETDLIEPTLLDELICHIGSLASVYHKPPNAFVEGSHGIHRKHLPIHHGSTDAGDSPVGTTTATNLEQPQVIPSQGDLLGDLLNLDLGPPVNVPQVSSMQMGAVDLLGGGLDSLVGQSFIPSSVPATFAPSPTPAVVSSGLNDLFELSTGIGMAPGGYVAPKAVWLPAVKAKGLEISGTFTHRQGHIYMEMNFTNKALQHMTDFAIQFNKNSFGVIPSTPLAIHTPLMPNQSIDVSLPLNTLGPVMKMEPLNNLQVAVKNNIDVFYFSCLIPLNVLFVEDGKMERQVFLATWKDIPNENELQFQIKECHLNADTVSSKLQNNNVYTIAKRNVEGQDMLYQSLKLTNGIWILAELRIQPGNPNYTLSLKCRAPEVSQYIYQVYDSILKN

Row | SMILES | percent of DMSO control GFP [1] | GFP response vs DMSO [2] | percent response of DMSO control [3] | GFP response vs DMSO [4] | GFP response, % of DMSO [5] | double positive events [6] [%] | vesicle binding response [6] | inhibition [7] | superoxide response (% of plate) [8] | aptamer binding inhibition [9] | inhibition [10] | response [11] | binding (% of control) [12] | efflux inhibition (fraction of control) [13] | inhibition [14] | differentiation response [15]
1 | COc1ccc(-c2[nH]ncc2C=O)cc1OC | 99.3% (inactive) | 96.9% (inactive) | 106% (inactive) | 91.3% (inactive) | 95.8% (inactive) | 52 | 201% (inactive) | -1.17% (inactive) | 93.7% (inactive) | 2% (inactive) | 11.3% (inactive) | 3.37% (inactive) | 101% (inactive) | -0.12 (inactive) | 8% (inactive) | -11.5% (inactive)
2 | COc1cc(=O)n(C)c2ccccc12 | 93.5% (inactive) | 99.9% (inactive) | 97.9% (inactive) | 90.3% (inactive) | 93.7% (inactive) | 54.6 | 136% (inactive) | 7.22% (inactive) | 103% (inactive) | 3% (inactive) | 28% (inactive) | 3.71% (inactive) | 96.9% (inactive) | 0.33 (inactive) | 3% (inactive) | -1.82% (inactive)
3 | NCCOc1ccccc1OCCN | 102% (inactive) | 93.8% (inactive) | 102% (inactive) | 90.3% (inactive) | 99.9% (inactive) | 59.5 | 208% (inactive) | -6.77% (inactive) | 91.8% (inactive) | -6% (inactive) | -11.9% (inactive) | -1.26% (inactive) | 109% (inactive) | -0.2 (inactive) | 11% (inactive) | -26% (inactive)
4 | CC(=O)OCC(=O)[C@@]12OC(C)(C)O[C@@H]1C[C@H]1[C@@H]3C[C@H](F)C4=CC(=O)C=C[C@]4(C)[C@@]3(F)[C@@H](O)C[C@@]12C | 104% (inactive) | 107% (inactive) | 106% (inactive) | 100% (inactive) | 105% (inactive) | 64.6 | 212% (inactive) | 3.49% (inactive) | 94.7% (inactive) | 0% (inactive) | 2.71% (inactive) | 1.38% (inactive) | 91.8% (inactive) | 0.03 (inactive) | 8% (inactive) | 19.2% (inactive)
5 | Cc1ccc(-n2ncc3c(Nc4cccc(C(=O)O)c4)ncnc32)cc1 | 100% (inactive) | 102% (inactive) | 93% (inactive) | 105% (inactive) | 93.9% (inactive) | 66.3 | 217% (inactive) | -5.84% (inactive) | 105% (inactive) | -2% (inactive) | -0.33% (inactive) | -4.83% (inactive) | 101% (inactive) | 0.1 (inactive) | 5% (inactive) | 74.1% (active)
6 | O=C(/C=C/c1ccc(Cl)cc1)NCCc1ccccc1 | 102% (inactive) | 92.8% (inactive) | 97.9% (inactive) | 97.4% (inactive) | 97.5% (inactive) | 54.1 | 270% (inactive) | 2.56% (inactive) | 106% (inactive) | -1% (inactive) | -7.53% (inactive) | 2.01% (inactive) | 98.2% (inactive) | -0.09 (inactive) | 7% (inactive) | -5.05% (inactive)
7 | Cc1ncc([N+](=O)[O-])n1CCO | 99.6% (inactive) | 93.8% (inactive) | 105% (inactive) | 97.4% (inactive) | 94.6% (inactive) | 59.8 | 172% (inactive) | 10% (inactive) | 98.8% (inactive) | 1% (inactive) | -1.26% (inactive) | 3.07% (inactive) | 93.1% (inactive) | 0.18 (inactive) | 5% (inactive) | -9.89% (inactive)
8 | COCCn1c(/C=C/c2ccccc2)nc2ccccc21 | 96.8% (inactive) | 101% (inactive) | 93% (inactive) | 93.3% (inactive) | 87.9% (inactive) | 59.7 | 149% (inactive) | 1.62% (inactive) | 92.6% (inactive) | 2% (inactive) | 10.5% (inactive) | 0.08% (inactive) | 105% (inactive) | 0.22 (inactive) | 6% (inactive) | -5.05% (inactive)
9 | COc1cc2c(cc1OC)C(c1cc3ccccc3oc1=O)=NC(C)(C)C2 | 101% (inactive) | 103% (inactive) | 107% (inactive) | 96.4% (inactive) | 100% (inactive) | 46.8 | 137% (inactive) | 10.9% (inactive) | 117% (inactive) | 3% (inactive) | -0.33% (inactive) | 2.07% (inactive) | 98.7% (inactive) | 0.1 (inactive) | 10% (inactive) | -13.1% (inactive)
10 | CN(C)C(=O)C12CCC(C)(c3nc4ccccc4nc31)C2(C)C (stereo not given) | 104% (inactive) | 101% (inactive) | 106% (inactive) | 99.4% (inactive) | 99.3% (inactive) | 62.9 | 190% (inactive) | 0.69% (inactive) | 95.4% (inactive) | -1% (inactive) | 9.98% (inactive) | 1.66% (inactive) | 103% (inactive) | -0.09 (inactive) | 5% (inactive) | 1.41% (inactive)
